TrxR1 substrate = rat thioredoxin reductase 1 substrate activity. Potency, µM (doses to about 114 µM), for the others: at the highest dose activity change, negative = substrate turnover. O89049. hit rate 0.01% among 390,000. purified TrxR1 substrate turnover, NADPH consumption readout; further: potency means the concentration at half of the fitted maximal effect; on the % scale 0 is the no-effect control and ±100 the full control effect; nearly all actives have a fitted effect of over 50% in size
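Rat TrxR1, dispensed at 90 nM, was prereduced with 400 uM NADPH (final) for 5 min at ~22 deg C, then incubated with compound 15 min before 400 uM selenite. A first-read NADPH fluorescence drop versus no-compound background flagged substrates.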
mIDH1 inhibitor = human IDH1 R132H inhibition; O75874; Potency, µM (titrated, usually from 76.6 µM), inactives show at the top dose activity change, negative = inhibition, actives largely listed as inhibitors; IDH1-R132H enzyme, NADPH consumption, diaphorase/resazurin fluorescence; hit rate 0.093% among 390,000; further: potency means the concentration at half of the fitted maximal effect; on the % scale 0 is the no-effect control and ±100 the full control effect; nearly all actives have a fitted effect of over 65% in size
Target sequence (O75874 whole entry R132H, stated change not applied): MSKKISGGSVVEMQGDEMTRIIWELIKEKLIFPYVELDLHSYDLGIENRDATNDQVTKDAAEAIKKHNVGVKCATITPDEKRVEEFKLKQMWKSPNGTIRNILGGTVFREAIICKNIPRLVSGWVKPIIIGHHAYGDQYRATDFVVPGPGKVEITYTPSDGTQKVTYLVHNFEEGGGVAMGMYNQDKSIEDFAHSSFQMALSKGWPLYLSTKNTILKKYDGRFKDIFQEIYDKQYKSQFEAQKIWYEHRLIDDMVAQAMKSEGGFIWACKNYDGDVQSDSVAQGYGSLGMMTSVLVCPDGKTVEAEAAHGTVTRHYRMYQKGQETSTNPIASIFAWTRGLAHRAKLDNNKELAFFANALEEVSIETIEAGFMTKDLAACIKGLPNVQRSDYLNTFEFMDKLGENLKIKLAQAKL
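IDH1-R132H (0.5 ug/mL dispensed) in pH 7.5 Tris buffer was preincubated 30 min with compound, then given a substrate mix of 0.016 mM NADPH and 2 mM alpha-KG for 80 min at room temperature; remaining NADPH was read by diaphorase/resazurin fluorescence.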
Eya2 inh = inhibitors of human Eya2 phosphatase activity. O00167. recombinant Eya2, OMFP fluorescence dephosphorylation (OMFP is methylfluorescein phosphate). Potency, µM (highest dose often 76.9 µM), inactives show at the top dose activity, negative = inhibition, actives largely listed as inhibitors. hit rate 0.006% among 330,000; further: potency means the concentration at half of the fitted maximal effect; on the % scale 0 is the no-effect control and ±100 the full control effect
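Eya2 (0.2 uM) preincubated 10 min at ambient with compound, then OMFP substrate added at 50 uM; 10 min reaction in 50 mM HEPES pH 7.5, 50 mM NaCl, 5 uM MgCl2, 0.05% BSA, 1 mM DTT. Fluorescence read at Ex 485/Em 525 nm.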
TrxR1 inh = blocks rat thioredoxin reductase 1; O89049; recombinant rTrxR1, NADPH fluorescence consumption, selenite substrate; Potency, µM (highest dose often 114 µM), inactives show at the top dose activity change, negative = inhibition, hits mostly inhibitors; hit rate 1% among 390,000; AID 588453; further: potency means the concentration at half of the fitted maximal effect; on the % scale 0 is the no-effect control and ±100 the full control effect; nearly all actives have a fitted effect of over 65% in size
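Rat TrxR1 (90 nM in the dispensed reagent) was pre-reduced with 400 uM NADPH for 5 min at room temperature, then incubated with compound for 15 min. After 400 uM selenite was added, NADPH fluorescence (Ex 340/Em 450 nm) was followed for 8 min.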
RGS4 inhibitor = inhibitors of human regulator of G protein signaling 4; P49798; Transcreener GDP fluorescence polarization, RGS4-accelerated GTP hydrolysis; Potency, µM (highest dose often 114 µM), without a hit: at the highest dose activity change, negative = inhibition, hits mostly inhibitors; hit rate 0.039% among 390,000; further: potency means the concentration at half of the fitted maximal effect; on the % scale 0 is the no-effect control and ±100 the full control effect; nearly all actives have a fitted effect of over 75% in size
Target sequence (P49798 whole entry, looked up): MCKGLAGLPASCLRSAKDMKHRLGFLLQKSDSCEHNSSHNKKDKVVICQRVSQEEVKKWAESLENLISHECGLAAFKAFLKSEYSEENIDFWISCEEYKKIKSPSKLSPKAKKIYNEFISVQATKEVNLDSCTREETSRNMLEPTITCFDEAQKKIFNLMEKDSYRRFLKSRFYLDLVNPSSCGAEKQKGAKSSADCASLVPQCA
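MLSMR compounds (23 nl, pin-transferred) preincubated 10 min at room temperature with a 500nM (2x) first reagent, then RGS4 at 900nM (2x) plus Transcreener GDP mix added; fluorescence polarization (620/688 nm) read before and after 90 min at 30 °C.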
Resorufin autofl = autofluorescence interference, mutant IDH1 hit counter-screen; shares compounds with mIDH1 inhibitor; Resorufin detection reagent fluorescence interference, cell-free; inhibition of signal, % at 51.2 µM; 750 tested, under 10 active;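 further: 0% = wells with normal resorufin and full inhibition = wells lacking resorufin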
WT IDH1 inh = inhibits human wild-type IDH1, mutant selectivity check. shares compounds with mIDH1 inhibitor. WT IDH1 enzyme, NADPH diaphorase/resazurin fluorescence. Potency, µM (series often up to 115 µM), inactives show top-dose activity change, negative = inhibition, usual class: inhibitors. hit rate 9% among 750;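 further: potency means the concentration at half of the fitted maximal effect; 0% = full WT IDH1 enzyme control and full inhibition = no enzyme wells; nearly all actives have a fitted effect of over 55% in size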
Target sequence (O75874 whole entry, looked up): as the sequence (O75874 whole entry R132H, stated change not applied) above, with H132R counted along it
IDH1 R132H conf = mutant IDH1 (human) inhibition, confirmed; shares compounds with mIDH1 inhibitor; IDH1 R132H enzyme, NADPH diaphorase/resazurin fluorescence; Potency, µM (top dose mostly 76.6 µM), without a hit: top-dose activity change, negative = inhibition, actives largely listed as inhibitors; hit rate 83% among 750; AID 624002; further: potency means the concentration at half of the fitted maximal effect; nearly all actives have a fitted effect of over 50% in size
* marks the source's active call; other numbers are inactive results; i = inactive; ? = inconclusive; . = no result given; [ ] = remark or other dose. Sampled rows, rich in hits. Any-hit rate of the full collection: about 1.1%. The call rests on the fitted dose curve; in most records, active means well fitted curve in the direction sought with a large enough effect; inconclusive means small, poorly fitted or top-dose-only effect, or another doubt; inactive means no such curve, though single readings can be large; an effect the other way counts as inactive or inconclusive.

SMILES | TrxR1 substrate | mIDH1 inhibitor | Eya2 inh | TrxR1 inh | RGS4 inhibitor | Resorufin autofl | WT IDH1 inh | IDH1 R132H conf
NSc1nc(N)c2nc(-c3ccccc3)c(-c3ccccc3)nc2n1 | 14% | ? | -1% | 21%[57.1 µM] | ? | 2 | 1% | 22µM*
COc1ccc(N(C(=O)c2ccco2)C(C(=O)NC2CCCCC2)c2ccccc2)cc1 (stereo unspecified) | -10%[57.1 µM] | ? | . | 3%[57.1 µM] | -1% | -10 | -20% | 20µM*
Cc1ccc(NC2(c3nnnn3-c3c(C)cccc3C)CCCCC2)cc1 | 6% | 58µM* | -1% | 39% | -16% | -8 | 0% | -12%
N#CC(=C1C=C(Br)C(=NO)C=C1Cl)c1ccc(Cl)cc1 | . | ? | . | . | . | 6 | ? | 28µM*
Cc1ccc(CS(=O)Cc2ccc(C(=O)NC3CCCCCC3)o2)cc1 (stereo unspecified) | 10% | 3% | -2% | ? | -8% | . | . | .
CCCCCCCC(=O)N/N=C/c1ccncc1 | -5% | 13% | -7% | 3% | 5% | . | . | .
C[N+](C)(C)CC(O)CC(=O)O (stereo unspecified) | 3% | 9% | 14% | 15% | 6% | . | . | .
S=C(Nc1ccccc1)N1CCCCCC1 | 11%[57.1 µM] | 0% | 3% | 3%[57.1 µM] | ? | . | . | .
COc1cccc(C(=O)OCC(=O)Nc2sc3c(c2C(N)=O)CCC3)c1O | -4% | 2% | 2% | -10% | -37% | . | . | .
Cc1cccc(C(=O)NCc2nnc(SCC(=O)Nc3ccccc3F)n2-c2ccccc2)c1 | 7% | 0% | . | 35% | 4% | . | . | .
Cc1ccc(C(=O)N2CCC(C(=O)c3ccc(F)cc3)CC2)cc1 | 4%[2.29 µM] | 5% | . | 18%[2.29 µM] | 8% | . | . | .
COc1ccc(C(C(=O)Nc2ccc(C(C)C)cc2)N(Cc2ccco2)C(=O)CC2NC(=O)NC2=O)cc1 (stereo unspecified) | -16%[57.1 µM] | ? | -2% | 32%[57.1 µM] | -31% | -10 | -6% | 32µM*
CCC(=O)N(CCC(c1ccco1)C(C)C)Cc1ccccc1 (stereo unspecified) | -4%[57.1 µM] | 5% | -2% | 7%[57.1 µM] | ? | . | . | .
Cc1ccc(CN2CCSc3ccc(C(=O)N4CCN(c5ncccn5)CC4)cc32)cc1 | 21% | ? | 0% | 10% | -15% | 6 | 3% | 16µM*
CN1C2C=C3C(C#N)=C(N)C(C#N)(C#N)C(c4ccc(Br)cc4)C3C1CC2 (stereo unspecified) | 14% | -21% | 0% | -16% | -36% | . | . | .
CCOc1ccccc1N(C(=O)c1snc(C(N)=O)c1N)C(C(=O)NC1CCCC1)c1ccco1 (stereo unspecified) | 10% | ? | 28% | -8% | -27% | 3 | 2% | 40µM*
COc1ccc(Br)cc1CN(C)CC(=O)Nc1cccc(S(=O)(=O)N2CCCC2)c1 | 2% | 6% | -44% | 25% | 2% | . | . | .
Cc1c(/C=N/NC(=O)c2cc(=O)[nH]c(=O)[nH]2)c2ccccn2c1C(=O)c1ccccc1 | -4%[57.1 µM] | ? | 4% | -14%[57.1 µM] | -20% | -2 | ? | 14µM*
O=C(Nc1cccc(N2C(=O)C=CC2=O)c1)c1cccs1 | . | . | 22% | . | . | . | . | .
CCCOc1ccc(C2C(C(=O)c3ccc(C)o3)=C(O)C(=O)N2Cc2ccco2)cc1OCC (stereo unspecified) | -16% | 52µM* | -8% | ? | -25% | -1 | 6% | ?
O=C(NCc1ccco1)/C(=C/c1ccccc1)NC(=O)c1ccco1 | 4% | 0% | -9% | 25% | 4% | . | . | .
CC(C)(C)OC(=O)N[C@@H](Cc1ccccc1)c1nnc(S(=O)(=O)Cc2ccccc2)o1 | . | . | -8% | . | . | . | . | .
COc1ccc(N(C(=O)c2ccco2)C(C(=O)NC2CCCC2)c2ccccc2)cc1 (stereo unspecified) | -7% | ? | -8% | 2% | 3% | 0 | 11% | 40µM*
COc1ccccc1-c1cc(C(F)(F)F)nc(S(=O)(=O)CCCC(=O)Nc2ccc(F)c(Cl)c2)n1 | 80% | 10% | . | 75% | 4% | . | . | .
CC[C@]1(O)C[C@@H]2CN(CCc3c([nH]c4ccccc34)[C@](C(=O)OC)(c3cc4c(cc3OC)N(C)[C@H]3[C@](O)(C(=O)OC)[C@@H](C(=O)OC)[C@@]5(CC)C=CCN6CC[C@@]43[C@@H]65)C2)C1 | . | . | . | . | i | . | . | .
SMILES | TrxR1 substrate | mIDH1 inhibitor | Eya2 inh | TrxR1 inh | RGS4 inhibitor | Resorufin autofl | WT IDH1 inh | IDH1 R132H conf
CCC1C/C(=C\c2cccnc2)C(=O)/C(=C/c2cccnc2)C1 (stereo unspecified) | -5% | 52µM* | -16% | ? | ? | -16 | -8% | 32µM*
CCOC(=O)C(C)CC(C)C(=O)N1CCOCCOCCN(C(=O)C(C)CC(C)C(=O)OCC)CCOCC1 (stereo unspecified) | 7% | 1% | -10% | 9% | 1%[56.9 µM] | . | . | .
COc1cc2c(cc1OC)C1(CCCC1)C(N)=C2C#N | 6%[57.1 µM] | 3% | 0% | 7%[57.1 µM] | -29% | . | . | .
COc1ccc(-c2c(-c3ccsc3)oc(=O)c3cc(OC)c(OC)cc23)cc1 | 19%[57.1 µM] | 11µM* | 6% | 48% | 16% | 5 | 0% | 8.9µM*
O=C1CN(c2nc(-c3cccs3)nc3sc4c(c23)CCCC4)CCN1 | 21%[57.1 µM] | 52µM* | -20% | -6%[57.1 µM] | -22% | -14 | ? | 28µM*
COc1cc(C(=S)N2CCN(C(c3ccccc3)c3ccccc3)CC2)cc(OC)c1O | -7% | ? | -18% | -4% | ? | -7 | 6% | 22µM*
O=C(Cc1ccsc1)OCC(=O)c1ccccc1 | -9% | -9% | 5% | 11%[57.1 µM] | -5% | . | . | .
Cc1nc2ccn(Cc3cccnc3)c(=O)c2cc1C(=O)Nc1ccc(F)cc1F | 12%[57.1 µM] | -6% | . | 19%[57.1 µM] | 6% | . | . | .
COc1ccc(-c2noc(C(C)NC(=O)c3ccco3)n2)cc1 (stereo unspecified) | -9% | 53% | . | -1% | 17% | . | . | .
Cc1ccc([C@@H]2C3COCC=C3C(C#N)=C(N)C2(C#N)C#N)o1 (stereo partly specified) | 19% | ? | 12% | 7.9µM* | -11% | 3 | 4% | ?
C=CCSC1=N/C(=C\c2cc(OCC)c(OC(C)=O)c([N+](=O)[O-])c2)C(=O)S1 | -11% | ? | 0% | -36% | ? | 2 | ? | 25µM*

Screening data as filed in PubChem BioAssay.
